Screening data from PubChem.
HT1080 IDH1KD tx: qHTS for induction of synthetic lethality in tumor cells producing 2HG: qHTS for the HT-1080-IDH1KD cell line | HT-1080 IDH1 knockdown viability, ATP luminescence, 48 h | Potency, µM (doses to about 46.1 µM), inactives show at the highest dose activity, negative = toxicity, actives largely listed as cytotoxic | 360,000 compounds, 2% hits | AID 686971, 2013;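 also: potency is read from the fitted curve at half-maximal effect; 0% = DMSO wells and -100% = cell-free medium wells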
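IDH1KD HT-1080 cells, 750/well, RPMI + 5% FBS; compound pinned after 2 h settling; 48 h, 37 °C; CellTiter-Glo luminescence; % activity normalised to DMSO and no-cell wells; curves fitted, classed by r2 and efficacy.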
uPA surface inh: qHTS for Inhibitors of Cell Surface uPA Generation. cell surface uPA generation assay, qHTS. Potency, µM (titrated, usually from 38.3 µM), without a hit: top-dose activity change, negative = inhibition, hits mostly inhibitors. 330,000 compounds, 0.31% hits. AID 540303, 2011; active = well fitted inhibition curve with a large enough effect; inconclusive = small, poorly fitted or top-dose-only effect; inactive = no such curve, though single readings can be large or run the other way; tested in mouse RAW 264.7 cells; also: potency is read from the fitted curve at half-maximal effect; nearly all actives have a fitted effect of over 55% in size
HT1080NT lethal: qHTS for induction of synthetic lethality in tumor cells producing 2HG: qHTS for the HT-1080-NT fibrosarcoma cell line; 360,000 compounds, 1.6% hits; Potency, µM (doses to about 46.1 µM), without a hit: top-dose activity, negative = less viability, most hits filed as cytotoxic; HT-1080-NT fibrosarcoma viability, CellTiter-Glo ATP luminescence, 48 h;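 also: NT is the 2HG producing partner of a matched IDH1 knockdown line; potency is read from the fitted curve at half-maximal effect; 0% = DMSO-treated cells and -100% = media-only wells without cells; nearly all actives have a fitted effect of over 55% in size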
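Fibrosarcoma NT cells, 750 per well in 5% FBS RPMI, were exposed to compound for 48 hours. Viability: CellTiter-Glo luminescence.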
IL1B secr inh: qHTS for Inhibitors of Inflammasome Signaling: IL-1-beta AlphaLISA Primary Screen. THP-1 LPS/ATP IL-1B secretion, AlphaLISA, 16 h; active compounds read low. activity change, % at 57.5 µM. 360,000 compounds, 4.7% hits. AID 743279, 2014; in the data active = activity change below about -50%; inconclusive = mostly about -30% to -49%
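THP-1 cells pretreated 1 hr with compounds (up to 57.5 uM final), then stimulated with LPS (250 ng/mL final) plus ATP (1.25 mM final); secreted IL-1B measured by AlphaLISA after 16 hr, decreased signal indicating inhibition.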
TDP1 cell noCPT: qHTS for Inhibitors of human tyrosyl-DNA phosphodiesterase 1 (TDP1): qHTS in cells in absence of CPT; DT40 Tdp1-/- hTDP1 cells, no CPT, ATP luminescence, 48 h; 420,000 compounds, 15% hits; Potency, µM (titrated, usually from 46.2 µM), for the others: top-dose activity change, negative = growth inhibition, hits mostly inhibitors; AID 686978, 2013; also: potency is read from the fitted curve at half-maximal effect; nearly all actives have a fitted effect of over 55% in size
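Growth kinetics read by CellTiter-Glo luminescence after ≥48 hr at 37 °C. Cells: DT40 Tdp1-/- stably carrying human TDP1, 400 per well, compound exposure in the absence of CPT (DMSO vehicle).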
TDP1 cell CPT: qHTS for Inhibitors of human tyrosyl-DNA phosphodiesterase 1 (TDP1): qHTS in cells in presence of CPT; Potency, µM (highest dose often 46.2 µM), inactives show top-dose activity change, negative = growth inhibition, hits mostly inhibitors; chicken DT40 Tdp1-/-;hTDP1 cells + 20 nM CPT, ATP luminescence, 48 h; 420,000 compounds, 12% hits; also: potency is read from the fitted curve at half-maximal effect; nearly all actives have a fitted effect of over 55% in size
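Cell growth measured by CellTiter-Glo luminescence after a minimum 48 h, 37 C compound exposure with 20 nM CPT in Tdp1-knockout DT40 cells stably expressing hTDP1, seeded 400/well; qHTS titration format.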
* = called active by the depositor; u = inconclusive; x = no result shown. Compounds with a hit are over-represented: about 19% of the library has one in this group of screens. Unless noted, calls follow the shape of the dose curve; as a rule, active = well fitted curve in the direction sought with a large enough effect; inconclusive = small, poorly fitted or top-dose-only effect, or another doubt; inactive = no such curve, though single readings can be large; an effect the other way counts as inactive or inconclusive. Unless noted, % is scaled to controls: 0 for no effect and ±100 for the full control effect.

SMILES | HT1080 IDH1KD tx | uPA surface inh | HT1080NT lethal | IL1B secr inh | TDP1 cell noCPT | TDP1 cell CPT
CCOc1ccc(C(=O)Nc2cccc(OCc3cc(=O)n4cc(C)sc4n3)c2)cc1 | x | x | x | x | -17% | -9%
Cc1ccc(NC(=S)NCc2ccc(F)cc2)c(C)c1 | 1% | 2% | 0% | -23 | -20% | -15%
COc1ccc(CNC(=O)Nc2cn(CC(C)C)c(=O)c3ccccc23)c(OC)c1 | x | x | x | x | u | -27%
COCC(C)NC(=O)c1ccc2nc(-c3ccccc3)c(-c3ccccc3)nc2c1 (configuration not stated) | -9% | 7% | 3% | -2 | 21µM* | u
COCCNC(=S)NN=C1CCC(c2ccccc2)CC1 (configuration not stated) | -15% | 0% | -10% | 14 | 5.2µM* | u
CCS(=O)(=O)N1CCN=C1SCc1cccnc1 | 10% | 11% | 14% | 4 | 13% | u
c1ccn2cc(-c3ccc4c(c3)OCCO4)nc2c1 | u | 3.2µM* | u | -5 | 26µM* | 15µM*
COc1ccccc1OCC(=O)N/N=C(\C)c1ccc2ccccc2c1 | u | x | u | -8 | u | u
CC(/C=C/c1ccccc1)=N\Nc1nc(C)cc(C)n1 | 8% | -1% | 17% | 9 | 5.2µM* | 4.6µM*
COc1ccc(OC2(C)CCN(Cc3ccc(-c4ccccc4)o3)C2)cc1 (configuration not stated) | -15% | x | 6% | 10 | u | 21µM*
Cc1nn(Cc2ccccc2Cl)c(Cl)c1/C=C/C(=O)OCC(=O)NC1CCS(=O)(=O)C1 (configuration not stated) | 18% | 3% | -17% | 7 | -26% | 21%
Cc1cccc(NC(=O)CNC(=O)CSc2nnc(C(F)(F)F)n2C)c1C | -3% | -12% | 1% | 0 | 1% | -9%
COc1ccccc1NC(=O)c1cc(-c2ccc(OC)c(OC)c2)nc2ccccc12 | 11% | 3% | 19% | -4 | 9.2µM* | 16µM*
CCC(OC(=O)C(C)N1C(=O)C(=O)c2ccccc21)C(=O)Nc1ccccc1OC (configuration not stated) | -5% | -5% | -15% | 14 | 5.8µM* | 4.6µM*
O=C(C=Cc1ccco1)c1cc(Cl)ccc1O | 7% | 2% | -1% | -91* | u | u
Cc1c(C(=O)N(C)Cc2ccc(F)cc2)sc(=O)n1Cc1ccc(Cl)c(Cl)c1 | u | x | -24% | 0 | 23µM* | u
COc1cc(Nc2c3ccccc3nc3ccccc23)cc(OC)c1OC | u | -18% | 10µM* | -95* | 5.2µM* | 7.3µM*
CN(C)c1ccc(/C=C2\C=Cc3cc(N)ccc32)cc1 | x | x | x | x | 11µM* | u
CCCN1CCC(=O)N([C@H](CSc2ccccc2)c2ccccc2)CC1 | 0% | u | -8% | 2 | 18µM* | 13µM*
Nc1ccc2c(c1)-c1ccc(F)cc1C2=O | 22% | 8% | 13% | u | u | u
COc1cc(/C(C)=N/NC(=O)C(O)(c2ccccc2)c2ccccc2)ccc1O | 18% | -1% | 18% | -4 | -29% | u
O=C(COC(=O)COc1ccc(Cl)cc1Cl)NC1CCS(=O)(=O)C1 (configuration not stated) | 8% | u | 6% | -1 | 4% | 8%
O=C(Nc1nnc(N2CCCCCC2)s1)Nc1cc(F)ccc1F | x | x | x | x | u | -24%
COc1cc(S(=O)(=O)n2cnc3ccccc32)ccc1Br | 13% | 8% | 4% | 1 | -9% | 2%
O=[N+]([O-])c1cc([N+](=O)[O-])c2nonc2c1Nc1ccc(O)cc1 | -4% | 11µM* | -1% | 4 | 21µM* | u
SMILES | HT1080 IDH1KD tx | uPA surface inh | HT1080NT lethal | IL1B secr inh | TDP1 cell noCPT | TDP1 cell CPT
Cc1ccc(CSc2nnc(SCC(=O)N/N=C/c3c[nH]c4ccccc34)s2)cc1 | 23µM* | 0% | 21µM* | 30 | u | u
Cc1noc(C)c1C(=O)Nc1ccccc1N1CCOCC1 | 5% | 13% | 0% | 0 | -1% | -22%
O=C1c2ccccc2C(=O)N1CC1c2ccccc2CCN1S(=O)(=O)c1cnc[nH]1 (configuration not stated) | 0% | 0% | 9% | 9 | 1% | 2%
CCCS(=O)(=O)c1nc(S(=O)(=O)c2ccc(C)cc2)c(NC)s1 | x | x | x | x | -14% | -3%
Cc1ccc(C2/C=C\CC(NC(=O)OCC3c4ccccc4-c4ccccc43)CC(=O)N2Cc2ccccc2)cc1 (configuration not stated) | -16% | -21% | -9% | u | 16µM* | u
Cn1c(SCC(=O)N2CCc3ccccc3C2)nnc1-c1ccncc1 | 0% | -8% | 1% | 23 | -23% | 4%
CSc1oc(-c2cccs2)nc1S(=O)(=O)c1ccccc1 | -9% | -3% | -10% | 15 | 6% | -14%
COc1ccccc1Nc1nc(-c2ccccc2O)nc2ccccc12 | 18% | -4% | 14% | 34 | u | u
Cc1ccc(C2=NN=C(NC(=O)C(F)(F)F)SC2)cc1 | -10% | -1% | -30% | -82* | -9% | -6%
CCOc1ccc(S(=O)(=O)/N=C(\N)c2ccccc2)cc1 | -2% | 0% | -23% | -11 | 12µM* | 23µM*
O=[N+]([O-])c1cc(/C=N/NC(=S)Nc2ccccc2Cl)ccc1Cl | u | -5% | u | -86* | 12µM* | u
c1ccc(NC2=NCCN2CCCC2CCCCC2)cc1 | -27% | u | -27% | -61* | 23µM* | 16µM*
